# Experimental data from PubChem BioAssay (EPA / NIEHS).
# Records with an inconclusive call do not appear. Activity calls are given as the source filed them. The calls were made as follows, unless noted: active = hit-call score of the fitted dose curve at least 0.9, where 1 is the maximum; inconclusive = response in the unintended direction; inactive = score below 0.9.
# Key:
# [1] = read-out: Thyroid Hormone Responsive (THRSP), THRSP (gene 7069); experiment: LTEA_HepaRG_THRSP: Life Technologies and Expression Analysis (LTEA) Assay for Thyroid Hormone Responsive (THRSP) using HepaRG (AID 2283536; active = hit-call score of the fitted dose curve at least 0.9, where 1 is the maximum; inactive = score below 0.9); conditions: mRNA level, 48 h; actives raise or lower the signal
# Method in brief: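 Differentiated human HepaRG cells were exposed in duplicate for 48 h in serum-free induction medium to eight concentrations (top 100 uM, half-log steps, 0.5% DMSO). Expression was quantified by TaqMan qRT-PCR, normalized to ACTB, GAPDH and POLR2A, with bidirectional fitting against DMSO.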
# [2] = read-out: Cellular tumor antigen p53 (Homo sapiens) (UniProt P04637); experiment: LTEA_HepaRG_TP53: Life Technologies and Expression Analysis (LTEA) Assay for Tumor Protein P53 (TP53) using HepaRG (AID 2283537; active = hit-call score of the fitted dose curve at least 0.9, where 1 is the maximum; inactive = score below 0.9); conditions: mRNA level, 48 h; actives raise or lower the signal
# Method in brief: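 Differentiated HepaRG cells in serum-free induction medium exposed 48 h in duplicate to 8 half-log concentrations, top 100 uM, 0.5% DMSO. TP53 mRNA by TaqMan qRT-PCR (Fluidigm), normalized to ACTB, GAPDH, POLR2A; fitted bidirectionally versus DMSO.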
# [3] = read-out: UDP glucuronosyltransferase (UGT1A1), UGT1A1 (gene 54658); experiment: LTEA_HepaRG_UGT1A1: Life Technologies and Expression Analysis (LTEA) Assay for UDP glucuronosyltransferase (UGT1A1) using HepaRG (AID 2283538; active = hit-call score of the fitted dose curve at least 0.9, where 1 is the maximum; inactive = score below 0.9); conditions: mRNA level, 48 h; actives raise or lower the signal
# Method in brief: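 Human liver HepaRG cultures receive test chemical for 48 h, up to 100 uM in 0.5% DMSO, with phenobarbital induction controls. UGT1A1 mRNA is measured by qRT-PCR and normalized to ACTB, GAPDH and POLR2A.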
# [4] = read-out: UDP glucuronosyltransferase (UGT1A6), UGT1A6 (gene 54578); experiment: LTEA_HepaRG_UGT1A6: Life Technologies and Expression Analysis (LTEA) Assay for UDP glucuronosyltransferase (UGT1A6) using HepaRG (AID 2283539; active = hit-call score of the fitted dose curve at least 0.9, where 1 is the maximum; inactive = score below 0.9); conditions: mRNA level, 48 h; actives raise or lower the signal
# Method in brief: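 Expression was quantified by TaqMan qRT-PCR on Fluidigm arrays with ACTB/GAPDH/POLR2A normalization and bidirectional fitting against 0.5% DMSO. HepaRG cells (~100,000/well) were treated in duplicate for 48 h at eight half-log concentrations up to 100 uM in serum-free induction medium.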
# [5] = read-out: X-box binding protein 1 (XBP1), XBP1 (gene 7494); experiment: LTEA_HepaRG_XBP1: Life Technologies and Expression Analysis (LTEA) Assay for X-box binding protein 1 (XBP1) using HepaRG (AID 2283540; active = hit-call score of the fitted dose curve at least 0.9, where 1 is the maximum; inactive = score below 0.9); conditions: mRNA level, 48 h; actives raise or lower the signal
# Method in brief: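 XBP1 transcript by qRT-PCR (housekeeping-normalized: ACTB, GAPDH, POLR2A) after 48 h chemical treatment of HepaRG cells, 8-point half-log series topping at 100 uM, vehicle 0.5% DMSO. Gain and loss of signal fitted relative to DMSO.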
# [6] = LTEA_HepaRG_LDH_cytotoxicity: Cytotoxicity Assessment in the Life Technologies and Expression Analysis (LTEA) Assay (AID 2283563);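 as to AC50: LDH activity released into spent culture medium as a marker of cell death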
# Method in brief: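 LDH release into culture medium read after 48 h chemical treatment of HepaRG cells. Duplicate wells, eight-point half-log series topping at 100 uM, 0.5% DMSO vehicle and baseline.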
# [7] = TOX21_p53_BLA_p2_viability: Viability Assessment in the Tox21 HCT-116 p53 Agonism Beta-lactamase Assay, Phase 2 (AID 2283591);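 also: compound exposure lasted 16 h at 37 °C; actives lower the ATP signal meaning cytotoxicity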
# Method in brief: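 HCT-116 p53-bla cells (4000/well) rested 5 h at 37C, then received compounds in DMSO (217-fold dilution) for 16 h at 37C, 5% CO2. After the CCF4 read, CellTiter-Glo was added; ATP luminescence was read after 30 min at room temperature.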
# [8] = target: Cellular tumor antigen p53 (Homo sapiens) (UniProt P04637); experiment: TOX21_p53_BLA_p2_ratio: Tox21 HCT-116 p53 Agonism Beta-lactamase Assay, Ratio, Phase 2 (AID 2283592)
# Chain of Cellular tumor antigen p53 (Homo sapiens) (P04637 whole entry, looked up): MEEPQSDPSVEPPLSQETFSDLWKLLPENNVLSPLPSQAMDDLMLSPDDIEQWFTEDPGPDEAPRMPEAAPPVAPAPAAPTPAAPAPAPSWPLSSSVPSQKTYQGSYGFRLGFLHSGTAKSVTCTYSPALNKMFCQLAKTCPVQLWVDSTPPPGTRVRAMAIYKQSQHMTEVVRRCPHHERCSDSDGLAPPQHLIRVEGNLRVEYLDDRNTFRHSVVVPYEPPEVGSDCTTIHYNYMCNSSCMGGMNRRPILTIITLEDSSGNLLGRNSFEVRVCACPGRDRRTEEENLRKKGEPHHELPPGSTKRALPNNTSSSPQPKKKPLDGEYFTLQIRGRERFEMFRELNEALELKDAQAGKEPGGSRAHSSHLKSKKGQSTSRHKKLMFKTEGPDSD
# Method in brief: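 Gain-of-signal p53 agonism was scored from the beta-lactamase FRET ratio (460/530 nm, 405 nm excitation) in HCT116 cells treated 16 h at 37C, 5% CO2, with DMSO serving as negative control and baseline.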
# [9] = TOX21_p53_BLA_p3_viability: Viability Assessment in the Tox21 HCT-116 p53 Agonism Beta-lactamase Assay, Phase 3 (AID 2283593);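 also: cells exposed to compound for 16 h before reading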
# Method in brief: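 HCT-116 cells (4000/well) rested 5 h at 37C, then got DMSO compounds by pin tool (217-fold dilution) for 16 h at 37C, 5% CO2. After the bla read, CellTiter-Glo was added and luminescence read at 30 min, room temperature.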
# [10] = target: Cellular tumor antigen p53 (Homo sapiens) (UniProt P04637); experiment: TOX21_p53_BLA_p3_ratio: Tox21 HCT-116 p53 Agonism Beta-lactamase Assay, Ratio, Phase 3 (AID 2283596)
# Method in brief: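 HCT116 p53-bla cells (4000/well) given compound in DMSO (217-fold dilution) after 5 h, incubated 16 h at 37C. CCF4-AM substrate 2 h at room temperature; 460/530 nm emission ratio, gain fitted against DMSO.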
# [11] = TOX21_p53_BLA_p4_viability: Viability Assessment in the Tox21 HCT-116 p53 Agonism Beta-lactamase Assay, Phase 4 (AID 2283597);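 also: hits lower the luminescence signal meaning cytotoxicity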
# Method in brief: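 Following a 16 h exposure at 37C, the treated HCT116 wells were first read for the FRET ratio. They were then lysed with CellTiter-Glo, and ATP luminescence was recorded after 30 min at room temperature.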
# [12] = TOX21_p53_BLA_p5_viability: Viability Assessment in the Tox21 HCT-116 p53 Agonism Beta-lactamase Assay, Phase 5 (AID 2283600)
# Method in brief: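 After the 460/530 nm beta-lactamase measurement, the wells received an ATP-detection luciferase reagent; signal was read 30 min later at RT. Compound treatment lasted 16 h on cells pre-incubated 5 h post-seeding.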
# [13] = target: Cellular tumor antigen p53 (Homo sapiens) (UniProt P04637); experiment: TOX21_p53_BLA_p4_ratio: Tox21 HCT-116 p53 Agonism Beta-lactamase Assay, Ratio, Phase 4 (AID 2283601)
# Method in brief: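 HCT116 cells carrying an inducible beta-lactamase reporter were plated at 4000 cells/well, rested 5 h, then exposed to compounds in DMSO (217-fold dilution) for 16 h at 37C. CCF4-AM substrate was loaded 2 h at room temperature; 460/530 nm emission ratio scored gain-of-signal versus DMSO.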
# [14] = Tanguay_ZF_120hpf_MORT_legacy: (Legacy) Oregon State University Tanguay Lab 120 Hour Post-fertilization zebrafish Assay for Mortality (AID 2283633);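 as to AC50: fitted as increase in binary mortality versus DMSO negative control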
# Method in brief: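 Static waterborne exposure from 6 to 120 hpf at 28C of single dechorionated wild-type (5D) embryos per well, 0.64% DMSO final. Death recorded present/absent by brightfield at 24 and 120 hpf.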
# [15] = Tanguay_ZF_120hpf_YSE_legacy: (Legacy) Oregon State University Tanguay Lab 120 Hour Post-fertilization zebrafish Assay for Yolk Sac Edema (AID 2283634);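 as to AC50: actives raise the incidence of yolk sac edema above the DMSO baseline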
# Method in brief: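 Presence or absence of yolk sac edema was recorded at 120 hpf in surviving larvae. These were wild-type Tropical 5D embryos, chorion removed at 4 hpf, held in static exposure at 28C from 6 hpf with 0.64% DMSO vehicle.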
# [16] = Tanguay_ZF_120hpf_AXIS_legacy: (Legacy) Oregon State University Tanguay Lab 120 Hour Post-fertilization zebrafish Assay for Body Axis Malformation (AID 2283635)
# Method in brief: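 Binary scoring of axis defects at 120 hpf under brightfield, fitted positive versus DMSO. Tropical 5D embryos, chorion removed by pronase at 4 hpf, were singly exposed in sealed, dark plates at 28C from 6 hpf; DMSO 0.64% final.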
# [17] = Tanguay_ZF_120hpf_EYE_legacy: (Legacy) Oregon State University Tanguay Lab 120 Hour Post-fertilization zebrafish Assay for Eye Malformation (AID 2283636);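 also: binary presence or absence of eye malformation scored by brightfield in 120 hpf larvae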
# Method in brief: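 Dechorionated wild-type Tropical 5D zebrafish embryos were exposed statically from 6 hpf, one per well, to 120 hpf at 28C in sealed, foil-covered plates with 0.64% DMSO. Eye malformation was scored present/absent by brightfield microscopy against DMSO controls.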
# [18] = Tanguay_ZF_120hpf_SNOU_legacy: (Legacy) Oregon State University Tanguay Lab 120 Hour Post-fertilization zebrafish Assay for Snout Malformation (AID 2283637)
# Method in brief: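 Tropical 5D wild-type zebrafish embryos, dechorionated with pronase at 4 hpf, were exposed singly from 6 hpf to 120 hpf statically at 28C in 0.64% DMSO. Snout malformation was scored present/absent by brightfield microscopy, fitted against DMSO.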
# [19] = ATG_XTT_Cytotoxicity: Cytotoxicity Assessment in the Attagene TRANS-FACTORIAL HepG2 Assay (AID 2283584)
# Method in brief: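 Viability endpoint from XTT after 24 h chemical exposure of reporter-transfected human HepG2 liver cells; signal loss fitted relative to DMSO negative control.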
# [20] = target: Cellular tumor antigen p53 (Homo sapiens) (UniProt P04637); experiment: TOX21_p53_BLA_p5_ratio: Tox21 HCT-116 p53 Agonism Beta-lactamase Assay, Ratio, Phase 5 (AID 2283599)
# Method in brief: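 HCT-116 cells carrying a p53-inducible beta-lactamase reporter were seeded at 4000 cells/well and dosed after 5 h with compound in DMSO (217-fold dilution). After 16 h at 37C, CCF4-AM substrate was added for 2 h, and the 460/530 nm emission ratio was scored as gain-of-signal versus DMSO.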
structure (smiles),measurement,setting,value
CN(C)C(=O)NC1(c2ccccc2)CCN(CCC[C@]2(c3ccc(Cl)c(Cl)c3)CCCN(C(=O)c3ccccc3)C2)CC1,outcome,[1],inactive
same,outcome,[2],inactive
same,AC50,[3],22 µM (active)
same,AC50,[4],22 µM (active)
same,AC50,[5],12.5 µM (active)
same,AC50,[6],19.1 µM (active)
same,outcome,[7],inactive
same,outcome,[8],inactive
same,outcome,[9],inactive
same,outcome,[10],inactive
same,outcome,[11],inactive
same,outcome,[12],inactive
same,outcome,[13],inactive
same,outcome,[14],inactive
same,outcome,[15],inactive
same,outcome,[16],inactive
same,outcome,[17],inactive
same,outcome,[18],inactive
CCCCC(CC)CO (stereo unspecified),outcome,[1],inactive
same,outcome,[2],inactive
same,outcome,[3],inactive
same,outcome,[4],inactive
same,outcome,[5],inactive
same,outcome,[6],inactive
same,outcome,[19],inactive
same,outcome,[8],inactive
same,outcome,[9],inactive
same,outcome,[10],inactive
same,outcome,[20],inactive
same,outcome,[12],inactive
same,outcome,[13],inactive
same,outcome,[14],inactive
same,outcome,[15],inactive
same,outcome,[16],inactive
same,outcome,[17],inactive
COc1ccc(C(=O)Nc2nc3ccccc3c(NCc3ccccc3)c2C#N)cc1,AC50,[1],13.6 µM (active)
same,outcome,[2],inactive
same,AC50,[3],3.8 µM (active)
same,outcome,[4],inactive
same,AC50,[5],13.2 µM (active)
same,outcome,[6],inactive
same,AC50,[8],60.1 µM (active)
same,outcome,[10],inactive
same,outcome,[11],inactive
same,AC50,[20],63.1 µM (active)
same,AC50,[13],72.8 µM (active)
same,outcome,[14],inactive
same,outcome,[15],inactive
same,outcome,[16],inactive
CC(C)(C)c1ccccc1,outcome,[1],inactive
same,outcome,[2],inactive
same,outcome,[3],inactive
same,outcome,[4],inactive
same,outcome,[5],inactive
same,outcome,[6],inactive
same,outcome,[19],inactive
same,outcome,[9],inactive
same,outcome,[10],inactive
same,outcome,[11],inactive
same,outcome,[20],inactive
same,outcome,[12],inactive
same,AC50,[14],13.1 µM (active)
same,outcome,[15],inactive
same,outcome,[16],inactive
same,outcome,[17],inactive
same,AC50,[18],5.01 µM (active)
CCCCCCCC(=O)OC,outcome,[1],inactive
same,outcome,[2],inactive
same,outcome,[3],inactive
same,outcome,[4],inactive
same,outcome,[5],inactive
same,outcome,[6],inactive
same,outcome,[19],inactive
same,outcome,[7],inactive
same,outcome,[8],inactive
same,outcome,[9],inactive
same,outcome,[10],inactive
same,outcome,[11],inactive
same,outcome,[12],inactive
same,outcome,[13],inactive
same,outcome,[14],inactive
same,outcome,[15],inactive
same,outcome,[16],inactive
same,outcome,[17],inactive
CCC(C)N(C)C(=O)c1cc2ccccc2c(-c2ccccc2Cl)n1 (stereo unspecified),outcome,[1],inactive
same,outcome,[2],inactive
same,AC50,[3],2.1 µM (active)
same,outcome,[4],inactive
same,outcome,[5],inactive
same,outcome,[6],inactive
same,outcome,[19],inactive
same,outcome,[7],inactive
same,outcome,[8],inactive
same,outcome,[9],inactive
same,outcome,[10],inactive
same,outcome,[11],inactive
same,outcome,[20],inactive
same,outcome,[12],inactive
same,outcome,[13],inactive
same,outcome,[14],inactive
same,AC50,[15],20.4 µM (active)
same,outcome,[16],inactive
same,outcome,[17],inactive
CCOCCOCCO,outcome,[1],inactive
same,outcome,[2],inactive
same,outcome,[3],inactive
same,outcome,[4],inactive
same,outcome,[5],inactive
same,outcome,[6],inactive
same,outcome,[19],inactive
same,outcome,[7],inactive
same,outcome,[8],inactive
same,outcome,[9],inactive
same,outcome,[10],inactive
same,outcome,[20],inactive
same,outcome,[13],inactive
same,outcome,[14],inactive
same,outcome,[15],inactive
same,outcome,[16],inactive
same,outcome,[17],inactive
same,outcome,[18],inactive
